These results are taken from PubChem BioAssay (Tox21).

Unmarked numbers belong to inactive results. Inconclusive results are not listed. Active and inactive are the calls of the source. Unless noted, the call rests on the fitted dose curve; in most records, active means well fitted curve in the direction sought with a large enough effect in the repeat runs; inconclusive means weak or mixed curves; inactive means no such curve, though single readings can be large; an effect the other way counts as inactive or inconclusive.

Assay [1] can be described thus: qHTS assay to identify small molecule agonists of the estrogen receptor alpha (ER-alpha) signaling pathway in the presence of an antagonist - cell viability counter screen (AID 1259386).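 Further: cells exposed to compounds for 22 h at 37 °C before the viability read; nearly all actives have a fitted effect of over 30% in size.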 Further: potency means the concentration at half of the fitted maximal effect. Summed up:
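In this counter screen, compound effects on VM7Luc4E2 viability were tested in the presence of the antagonist ICI-182,780 at 10.0nM final. Compounds were dosed at 15 concentrations, exposure lasted 22hr, and the CellTiter-Fluor signal was read.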

Assay [2] concerns the target Progesterone receptor (Homo sapiens) (UniProt P06401). Description: qHTS assay to identify small molecule agonists of the progesterone receptor (PR) signaling pathway (AID 1346784; calls by dose curve; further: nearly all actives have a fitted effect of over 30% in size). Summed up:
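Beta-lactamase reporter read-out: after 16 hr compound treatment at 37C and a further 2 hr at room temperature with LiveBLAzer B/G FRET substrate, fluorescence was measured in PR-UAS-bla HEK 293T cells grown in 2% charcoal-stripped serum.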

Assay [3] shares this target. Description: qHTS assay to identify small molecule antagonists of the progesterone receptor (PR) signaling pathway (AID 1346795; active means well fitted inhibition curve with a large enough effect in the signal ratio in the repeat runs, not every such curve was filed as active; the % refers to the signal ratio; further: potency means the concentration at half of the fitted maximal effect). Summed up:
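Read-out is fluorescence from the LiveBLAzer B/G FRET substrate, cleaved by a UAS-controlled beta-lactamase in PR-UAS-bla HEK293T cells after 16 hr exposure to compound plus 1 nM promegestone (final), followed by 2 hr at room temperature.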

Assay [4] in a line: qHTS assay to identify small molecule antagonists of the progesterone receptor (PR) signaling pathway - cell viability counter screen (AID 1346798). Further: series mostly up to about 92 µM; nearly all actives have a fitted effect of over 50% in size. An outline of the steps: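 HEK293T PR-UAS-bla, 2% charcoal-stripped FBS; 4 hr pre-plate; cpd + R5020, 16 h 37C; LiveBLAzer read first; then CellTiter-Glo 30 min RT, luminescence.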
Assay [5] is described as follows: qHTS assay to identify small molecule agonists of the progesterone receptor (PR) signaling pathway - cell viability counter screen (AID 1346799; calls by dose curve; further: nearly all actives have a fitted effect of over 45% in size). An outline of the steps:
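Luminescence from CellTiter-Glo, added after the beta-lactamase FRET read in the same wells, gave cytotoxicity in PR-UAS-bla HEK293T cells treated with compounds for 16 hr at 37C.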

A short description of assay [6]: qHTS assay to identify small molecule agonists of the TGF-beta/Smad signaling pathway (AID 1346859; active means well fitted activation curve with a large enough effect in the signal ratio in the repeat runs, not every such curve was filed as active; the % refers to the signal ratio; further: series mostly up to about 77 µM). Summed up: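 SBE-bla HEK 293T, 4,000 cells/well, plated o/n; cpd in DMSO, 5 hr, 37 C/5% CO2; B/G FRET substrate 2 hr RT; ex 405, em 460/530 nm.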
In assay [7] the target is Thyrotropin-releasing hormone receptor (Homo sapiens) (UniProt P34981). Description: qHTS assay to identify small molecule antagonists of the thyrotropin-releasing hormone receptor (TRHR) signaling pathway (AID 1346877; active means well fitted inhibition curve with a large enough effect in the repeat runs, not every such curve was filed as active; further: series mostly up to about 51 µM). An outline of the steps:
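Kinetic fluorescence (3 min, 1 s resolution) following stimulation with TRH at 1 nM final; HEK293 cells bearing human TRHR; 5 min compound preincubation at RT; concentration-response over 15 points, triplicates.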

The target is the same in assay [8]. Description: qHTS assay to identify small molecule agonists of the thyrotropin-releasing hormone receptor (TRHR) signaling pathway (AID 1346891; calls by dose curve; further: series mostly up to about 58 µM). An outline of the steps:
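Intracellular calcium rise, read as fluorescence every second for 3 min, served as the agonist signal in dye-loaded HEK293 cells expressing TRHR; each compound ran at 15 concentrations in triplicate.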

Assay [9] is described as follows: Human pregnane X receptor (PXR) small molecule agonists, qHTS cell viability counter screen (AID 1346977). Further: nearly all actives have a fitted effect of over 50% in size. Further: potency means the concentration at half of the fitted maximal effect. Summed up:
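PXR-Luc HepG2, 2,000 cells/well, 5% charcoal-stripped FBS; 5hr settle; cpd 24hr, 37C/5% CO2; CellTiter-Fluor at 23hr, read 1hr later (fluorescence).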

Assay [10] is described as follows: Caspase-3/7 induction in HepG2 cells by small molecules, qHTS assay (AID 1346978). Further: nearly all actives have a fitted effect of over 15% in size. Summed up: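 Caspase-3/7 induction was measured by Caspase-Glo 3/7 luminescence (30 min, room temperature) after a 17 hr compound exposure of wild-type HepG2 cells seeded at 2,000 per well and pre-incubated 5 hr.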
The nature of assay [11]: Caspase-3/7 induction in CHO-K1 cells by small molecules, qHTS cell viability counter screen (AID 1346979). Further: nearly all actives have a fitted effect of over 35% in size. Further: potency means the concentration at half of the fitted maximal effect. Summed up: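 Cells (CHO-K1, wild type) are plated at 1,500 per well and incubated 5hr. Test compounds in DMSO are then pinned in, followed by 16hr at 37C and 5% CO2. Viability is read by CellTiter-Fluor fluorescence after 1hr.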
Assay [12] is described as follows: Caspase-3/7 induction in CHO-K1 cells by small molecules, qHTS assay (AID 1346980). Further: nearly all actives have a fitted effect of over 15% in size. An outline of the steps: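 Luminescent Caspase-Glo 3/7 read (30min, room temperature) quantified apoptosis induction. Cells were wild-type CHO-K1, treated with compound for 17hr at 37 C and 5% CO2.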
Assay [13] can be described thus: Caspase-3/7 induction in HepG2 cells by small molecules, qHTS cell viability counter screen (AID 1346981). Further: nearly all actives have a fitted effect of over 30% in size. Further: potency means the concentration at half of the fitted maximal effect. An outline of the steps: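 In this quantitative HTS counter screen, compounds delivered in DMSO were left on unmodified HepG2 cells for 16 hr at 37 C. Viability was then determined fluorometrically with CellTiter-Fluor, in parallel with caspase-3/7 induction in the same wells.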

Assay [14] concerns the target Cytochrome P450 2D6 (Homo sapiens) (UniProt P10635). The assay is described as follows: Cytochrome P450 Family 2 Subfamily D Member 6 (CYP2D6) small molecule antagonists: luciferase reporter qHTS assay (AID 1671196). Further: nearly all actives have a fitted effect of over 50% in size. Further: potency means the concentration at half of the fitted maximal effect. Summed up:
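Test chemicals meet CYP2D6 plus proluciferin substrate (10 min, RT); NADPH regenerating solution then drives turnover for 1 h. Detection reagent halts the reaction; luminescence measured after 20 min.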

Assay [15] is described as follows: qHTS assay to identify small molecule antagonists of the TGF-beta/Smad signaling pathway - cell viability counter screen (AID 1346824). Further: nearly all actives have a fitted effect of over 50% in size. An outline of the steps: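 Cytotoxicity counter-screen run in the same wells as the beta-lactamase Smad reporter read: CellTiter-Glo luminescence after 30 min at room temperature. HEK 293T SBE-bla cells had 5 hr compound exposure at 37 C with TGF-beta1 (0.25 ng/mL stock).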

A short description of assay [16]: qHTS assay to identify small molecule agonists of the TGF-beta/Smad signaling pathway - cell viability counter screen (AID 1346829). Further: top concentration of the series differs between compounds; nearly all actives have a fitted effect of over 45% in size. Summed up: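 Here the cytotoxicity of library compounds is measured in SBE-bla HEK 293T cells treated for 5 hr, using CellTiter-Glo added to wells already read for the beta-lactamase reporter.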
Assay [17] addresses Nuclear receptor subfamily 1 group I member 2 (Homo sapiens) (UniProt O75469). The assay is described as follows: Human pregnane X receptor (PXR) small molecule agonists, qHTS assay (AID 1346982). Further: nearly all actives have a fitted effect of over 35% in size. Further: potency means the concentration at half of the fitted maximal effect. An outline of the steps:
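Reporter HepG2 cells expressing PXR-Luc are cultured in charcoal-stripped FBS (5%), treated with compounds for 24 hr at 37 C, and assayed by ONE-Glo luminescence after 30 min at room temperature.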

The target of assay [18] is Nuclear receptor subfamily 1 group I member 2 (Rattus norvegicus) (UniProt Q9R1A7). Description: Rat pregnane X receptor (rPXR) activation by small molecules, qHTS assay (AID 1346983). Further: nearly all actives have a fitted effect of over 20% in size. The conditions noted are these: rPXR luciferase reporter cells, One-Glo luminescence, 24 h; max activation: stronger effect = higher value. An outline of the steps:
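Luminescent readout (One-Glo luciferase, 30 min room temperature) followed 24 hr compound treatment at 37 C of rPXR cells plated 2,000 per well and preincubated 5hr; qHTS format with compounds delivered in DMSO.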

The target of assay [19] is Nuclear receptor subfamily 1 group I member 2 (Homo sapiens) (UniProt O75469). Description: CYP3A4 induction through human pregnane X receptor (PXR) by small molecules, qHTS assay (AID 1346984). Further: nearly all actives have a fitted effect of over 40% in size. Summed up: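 Induction measured in HepG2-based DPX-2 cells co-expressing human PXR and a CYP3A4 promoter-driven luciferase. After a 24-hour compound exposure, cells received CYP3A4 luciferin substrate at 3uM final for 3 hours, and light output was then recorded.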
Nuclear receptor subfamily 1 group I member 2 (Homo sapiens), sequence (O75469 whole entry, looked up): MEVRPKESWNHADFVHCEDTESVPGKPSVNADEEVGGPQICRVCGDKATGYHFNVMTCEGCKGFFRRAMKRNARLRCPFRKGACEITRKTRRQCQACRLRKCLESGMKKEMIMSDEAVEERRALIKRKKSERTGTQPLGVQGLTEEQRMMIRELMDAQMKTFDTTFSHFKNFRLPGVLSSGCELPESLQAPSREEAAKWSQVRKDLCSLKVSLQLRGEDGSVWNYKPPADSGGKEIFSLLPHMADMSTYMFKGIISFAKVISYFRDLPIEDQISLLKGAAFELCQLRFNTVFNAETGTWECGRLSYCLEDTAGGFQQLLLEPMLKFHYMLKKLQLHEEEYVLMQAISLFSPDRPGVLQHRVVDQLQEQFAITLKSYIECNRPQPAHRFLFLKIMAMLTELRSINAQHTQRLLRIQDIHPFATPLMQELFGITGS

Assay [20] shares this target. Description: Human pregnane X receptor (PXR) activation by small molecules, qHTS assay (AID 1346985). Further: nearly all actives have a fitted effect of over 40% in size. Summed up:
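DPX-2 cells (HepG2 co-transfected with a PXR response element and a CYP3A4-promoter luciferase construct) were seeded at 2,000 per well, rested 5 hr at 37C, then exposed to DMSO-dissolved compounds for 24 hr. Activation was read as luciferase luminescence.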
On the % scale 0 is the no-effect control and ±100 the full control effect.

Thyrotropin-releasing hormone receptor (Homo sapiens), sequence (P34981 whole entry, looked up): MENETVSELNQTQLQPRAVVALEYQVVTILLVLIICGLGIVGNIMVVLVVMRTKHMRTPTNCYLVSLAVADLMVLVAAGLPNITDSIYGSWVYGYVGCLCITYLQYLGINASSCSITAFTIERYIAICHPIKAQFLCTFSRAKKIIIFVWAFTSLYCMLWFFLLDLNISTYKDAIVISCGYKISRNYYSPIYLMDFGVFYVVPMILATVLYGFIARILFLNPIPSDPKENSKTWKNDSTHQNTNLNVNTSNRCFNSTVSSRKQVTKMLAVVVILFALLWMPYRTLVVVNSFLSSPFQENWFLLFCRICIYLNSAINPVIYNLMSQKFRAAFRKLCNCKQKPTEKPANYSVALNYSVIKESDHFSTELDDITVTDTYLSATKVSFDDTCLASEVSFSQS
Progesterone receptor (Homo sapiens), sequence (P06401 whole entry, looked up): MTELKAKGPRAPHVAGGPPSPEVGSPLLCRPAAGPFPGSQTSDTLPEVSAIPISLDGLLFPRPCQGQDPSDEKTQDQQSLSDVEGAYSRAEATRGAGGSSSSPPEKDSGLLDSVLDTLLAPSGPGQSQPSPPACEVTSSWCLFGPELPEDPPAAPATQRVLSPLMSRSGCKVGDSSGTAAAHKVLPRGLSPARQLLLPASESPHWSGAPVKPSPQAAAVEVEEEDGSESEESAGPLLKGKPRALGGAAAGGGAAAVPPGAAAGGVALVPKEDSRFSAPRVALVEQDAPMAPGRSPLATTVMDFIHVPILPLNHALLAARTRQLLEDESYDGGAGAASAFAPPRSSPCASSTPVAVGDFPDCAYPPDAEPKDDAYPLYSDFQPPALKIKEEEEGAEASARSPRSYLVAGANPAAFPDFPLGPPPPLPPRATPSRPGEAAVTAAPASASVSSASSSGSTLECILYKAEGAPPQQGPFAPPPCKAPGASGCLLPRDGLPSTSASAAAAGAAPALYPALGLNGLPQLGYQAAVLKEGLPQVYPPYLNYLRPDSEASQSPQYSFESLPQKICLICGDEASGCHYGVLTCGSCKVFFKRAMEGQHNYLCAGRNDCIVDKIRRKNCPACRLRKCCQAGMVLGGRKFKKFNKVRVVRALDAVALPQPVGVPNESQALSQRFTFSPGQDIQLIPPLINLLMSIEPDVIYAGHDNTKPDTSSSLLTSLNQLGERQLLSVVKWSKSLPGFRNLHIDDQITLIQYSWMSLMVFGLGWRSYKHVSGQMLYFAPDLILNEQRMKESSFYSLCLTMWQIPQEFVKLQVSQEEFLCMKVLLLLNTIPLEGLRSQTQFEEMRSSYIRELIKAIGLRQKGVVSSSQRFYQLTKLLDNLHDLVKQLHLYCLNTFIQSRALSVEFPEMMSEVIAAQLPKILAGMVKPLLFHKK
Cytochrome P450 2D6 (Homo sapiens), sequence (P10635 whole entry, looked up): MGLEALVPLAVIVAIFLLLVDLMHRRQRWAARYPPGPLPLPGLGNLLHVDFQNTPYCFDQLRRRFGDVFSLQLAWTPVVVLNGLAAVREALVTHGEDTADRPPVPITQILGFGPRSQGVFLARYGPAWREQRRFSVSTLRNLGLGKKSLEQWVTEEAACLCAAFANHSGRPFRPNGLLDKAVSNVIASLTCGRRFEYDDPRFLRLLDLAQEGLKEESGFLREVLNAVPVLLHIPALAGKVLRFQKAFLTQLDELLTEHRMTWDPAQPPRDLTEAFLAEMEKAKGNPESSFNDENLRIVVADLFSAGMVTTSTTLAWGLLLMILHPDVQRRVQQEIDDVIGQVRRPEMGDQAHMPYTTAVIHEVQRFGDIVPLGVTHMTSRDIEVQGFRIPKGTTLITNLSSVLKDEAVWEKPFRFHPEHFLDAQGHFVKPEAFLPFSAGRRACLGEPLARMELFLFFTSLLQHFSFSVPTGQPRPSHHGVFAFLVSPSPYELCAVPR
Nuclear receptor subfamily 1 group I member 2 (Rattus norvegicus), sequence (Q9R1A7 whole entry, looked up): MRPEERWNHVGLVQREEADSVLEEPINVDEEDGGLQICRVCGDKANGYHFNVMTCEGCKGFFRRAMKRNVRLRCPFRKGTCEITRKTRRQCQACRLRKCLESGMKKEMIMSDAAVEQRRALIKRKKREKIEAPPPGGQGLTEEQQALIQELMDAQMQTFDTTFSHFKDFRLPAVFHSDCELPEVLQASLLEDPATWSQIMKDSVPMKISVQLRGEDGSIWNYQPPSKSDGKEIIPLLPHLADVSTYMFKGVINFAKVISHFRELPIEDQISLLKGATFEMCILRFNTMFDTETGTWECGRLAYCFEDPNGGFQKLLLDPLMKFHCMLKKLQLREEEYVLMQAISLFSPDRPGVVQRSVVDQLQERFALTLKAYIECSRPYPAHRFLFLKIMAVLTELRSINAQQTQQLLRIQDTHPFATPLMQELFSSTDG

As for `CCN(CC)c1ccc(C(=C2C=CC(=[N+](CC)CC)C=C2)c2cc(S(=O)(=O)O)ccc2S(=O)(=O)[O-])cc1`, the Potency is 23.7 µM (active) in [1]; 15 µM (active) in [9]; 26.6 µM (active) in [11]; 23.7 µM (active) in [13]; 13.8 µM (active) in assay [14]. Also, the Potency entry in [2], in assay [3], in [4], in assay [5], in [6] and in assay [8] was “inactive” throughout. The Potency entry in assay [10] and in assay [12] was “inactive” throughout. Moreover, the outcome in assay [7] was inactive.
For the molecule `CC(=O)[O][Al][O]C(C)=O`, the Potency entry in [1], in assay [2], in [3], in assay [4], in [5] and in [15] was “inactive” each time. Besides, the Potency result in assay [6], in assay [9], in assay [10], in [11], in assay [13] and in assay [17] was “inactive” throughout. In addition, the Potency entry in assay [19], in assay [20] and in [14] was “inactive” in each case. For the same molecule, the result in [16] was inactive. Also, the max activation in [18] was -1.35%.
Consider `CC(COCCO)OCCO` (configuration not stated), for which the Potency entry in [1], in assay [2], in assay [3], in assay [4], in [5] and in assay [15] was “inactive” in each case. Also, the Potency result in [6], in [8], in assay [9], in assay [10], in assay [11] and in [12] was “inactive” throughout. Moreover, the Potency entry in assay [13] is “inactive”. In addition, in [7], the molecule was called inactive. The Potency in assay [14] is 25.8 µM (active).
As for `C/C=C(/C(=C/C)c1ccc(OC(C)=O)cc1)c1ccc(OC(C)=O)cc1`, the Potency result in assay [1], in assay [2], in assay [4], in [15], in assay [6] and in [8] was “inactive” each time. Also, the Potency entry in assay [9], in [13], in [17] and in [14] was “inactive” throughout. In addition, the Potency in assay [3] was 8.41 µM (active). Besides, the molecule was classed as inactive in [16] and in assay [7].
With `CN(C)C(=O)NC1(c2ccccc2)CCN(CC[C@@]2(c3ccc(F)c(F)c3)CN(C(=O)c3ccccc3)CCO2)CC1`, the Potency result in assay [1], in assay [2], in assay [3], in [5], in assay [15] and in [6] was “inactive” each time. Besides, the Potency entry in assay [8] and in assay [12] was “inactive” in each case. The call in [7] was inactive. Also, the Potency in assay [17] is 8.02 µM (active); in assay [14], 26.2 µM (active).
With `O=[N+]([O-])c1cccc(S(=O)(=O)O)c1`, the Potency entry in assay [1], in [2], in assay [3], in assay [15], in assay [6] and in [10] was “inactive” in each case. The Potency result in assay [11], in assay [12] and in assay [13] was “inactive” each time. The Potency in [14] is 7.21 µM (active).
With `COc1cc(Cl)c(OC)cc1N`, the Potency entry in assay [1], in [2], in assay [4], in assay [5], in [15] and in [6] was “inactive” throughout. Moreover, the Potency result in assay [8], in assay [9], in assay [10], in assay [11], in assay [12] and in [13] was “inactive” in each case. In addition, the call in [16] and in assay [7] was inactive. Also, the Potency in assay [17] was 48.6 µM (active); in assay [14] it was 63.3 µM (active).
For `CCCCCCCCCCO[C@@H]1O[C@H](CO)[C@@H](O)[C@H](O)[C@H]1O`, the Potency result in assay [1], in assay [2], in assay [4], in [5], in assay [15] and in assay [6] was “inactive” in each case. Further, the Potency result in [10], in assay [12], in assay [13] and in [14] was “inactive” in each case. In addition, the result in assay [16] was inactive.
